Active and inactive are the calls of the source.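 The calls were made as follows: active = cell killing with a fitted half-maximal concentration no more than twice the top valid dose used; inconclusive = flat curve with a moderate signal drop, or poor fit; inactive = the rest.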
Assay: HepG2 cell cytotoxicity, dose response, cytotoxicity control, plate reader, dry powder, set 7 (AID 743313)
Details: HepG2 viability, ATP luminescence (CellTiter-Glo), 72 h; series mostly up to 26 µM

Row | Compound | outcome
1 | CCOc1ccc(OCCn2c(=S)[nH]c3ccccc32)cc1 | inactive
2 | COc1ccc(OCCn2c(=S)[nH]c3ccccc32)cc1 | inactive
3 | S=c1[nH]c2cc(Cl)ccc2n1CCOc1ccccc1 | inactive
4 | Cc1ccc(C(C)C)c(OCCn2c(=S)[nH]c3ccc(Cl)cc32)c1 | inactive
5 | Fc1ccccc1OCCn1c(=S)[nH]c2ccccc21 | inactive
6 | Fc1cccc2c1[nH]c(=S)n2CCOc1ccccc1 | inactive
7 | CC(C)(C)c1ccc(OCCn2c(=S)[nH]c3ccccc32)cc1 | inactive
8 | Cc1ccc(C(C)C)c(OCCn2c(=S)[nH]c3c(Cl)cccc32)c1 | inactive
9 | COc1ccccc1OCCn1c(=S)[nH]c2ccccc21 | inactive
10 | Cc1cccc(OCCn2c(=S)[nH]c3ccc(C(F)(F)F)cc32)c1 | inactive
11 | Cc1ccc(OCCn2c(SCCO)nc3ccccc32)c(C(C)C)c1 | inactive
12 | Cc1ccccc1OCCn1c(=S)[nH]c2ccccc21 | inactive
13 | Cc1ccc(C(C)C)c(OCCn2c(=S)[nH]c3cc(F)ccc32)c1 | inactive
14 | S=c1[nH]c2ccccc2n1CCOc1ccccc1Cl | inactive
15 | Cc1ccc(C)c(OCCn2c(=S)[nH]c3ccccc32)c1 | inactive
16 | COCc1nc2ccccc2n1CCOc1ccc(C(C)(C)C)cc1 | inactive
17 | CC(C)c1ccc(OCCn2c(=S)[nH]c3ccccc32)cc1 | inactive
18 | Cc1cccc(OCCn2c(=S)[nH]c3ccccc32)c1 | inactive
19 | Fc1ccc2c(c1)[nH]c(=S)n2CCOc1ccccc1 | inactive
20 | Cc1cccc(OCCn2c(=S)[nH]c3cc(C(F)(F)F)ccc32)c1 | inactive
21 | Cc1ccc(C(C)C)c(OCCn2c(=S)[nH]c3ccccc32)c1 | inactive
22 | Cc1ccc(C(C)C)c(OCCn2c(CO)nc3ccccc32)c1 | inactive
23 | Cc1ccc(OCCn2cnc3ccccc32)cc1 | inactive
24 | Fc1cccc(OCCn2c(=S)[nH]c3ccccc32)c1 | inactive
25 | Fc1ccc2[nH]c(=S)n(CCOc3ccccc3)c2c1 | inactive
26 | Cc1ccc2c(c1)[nH]c(=S)n2CCOc1ccccc1 | inactive
27 | CC(C)c1ccccc1NCCn1c(=S)[nH]c2ccccc21 | inactive

Reference: PubChem BioAssay AID743313 (Broad Institute, 2014)
